Compound activity: PubChem, National Center for Advancing Translational Sciences (NCATS)
BRCA1 expr act – qHTS Assay to Identify Small Molecule Activators of BRCA1 Expression | MCF7-BRCA1-FFLuc reporter, luminescence, 48 h; response scale: scaled: vehicle 0%, 10 µM genistein 100% | Potency, µM (highest dose often 46.1 µM), inactives show top-dose activation, usual class: activators | hit rate 1.1% among 380,000; further: potency means the concentration at half of the fitted maximal effect; nearly all actives have a fitted effect of over 80% in size
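First, MCF7-BRCA1-FFLuc cells (2000/well) attach for 2 h; next, compounds are pin-added and incubated 48 h at 37 °C; finally, luciferase reagent is added and luminescence read after 15 min.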
miR-21 act – qHTS Assay for Modulators of miRNAs and/orActivators of miR-21. HeLa miR-21 FLuc reporter, luciferase, 48 h. AID 2288, 2010. 340,000 tested, under 10 active. Potency, µM (highest dose often 38.3 µM), without a hit: top-dose activity change, positive = activation, actives largely listed as activators;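 further: % of control where 0% means no effect; miR-21 action dims this reporter so a rising signal means less miR-21 action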
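Using DMEM plus 10% FBS, HeLa miR-21-FLuc cells are incubated with test compounds (final up to about 40uM) for 48 hours; firefly luciferase signal is then imaged following reagent-mediated lysis.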
p53 reactivation – qHTS assay for re-activators of p53 using a Luc reporter; H1299 p53-A138V BP100-luciferase reporter, luminescence, 24 h; Potency, µM (series often up to 92.2 µM), for inactives: at the highest dose activity change, positive = activation, usual class: activators; hit rate 0.063% among 320,000; AID 504706, 2011; further: potency means the concentration at half of the fitted maximal effect; % of control where 0% means no effect; nearly all actives have a fitted effect of over 45% in size
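p53-null H1299 cells stably carrying temperature-sensitive p53-A138V and a BP100-luciferase reporter were pinned with compounds (4-point, 1:5 series) and held 24 hrs at 37 deg C. Luminescence was read 10 min after detection reagent.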
Apoferritin bind – qHTS Assay for Identification of Novel General Anesthetics; Ferritin light chain (Equus caballus), P02791; apoferritin/1-aminoanthracene competitive binding, fluorescence; Potency, µM (doses to about 77.5 µM), inactives show at the highest dose activity change, negative = displacement, hits mostly inhibitors; hit rate 0.074% among 350,000; further: potency means the concentration at half of the fitted maximal effect; on the % scale 0 is the no-effect control and ±100 the full control effect; nearly all actives have a fitted effect of over 20% in size
Target sequence (P02791 2-175 limits assumed): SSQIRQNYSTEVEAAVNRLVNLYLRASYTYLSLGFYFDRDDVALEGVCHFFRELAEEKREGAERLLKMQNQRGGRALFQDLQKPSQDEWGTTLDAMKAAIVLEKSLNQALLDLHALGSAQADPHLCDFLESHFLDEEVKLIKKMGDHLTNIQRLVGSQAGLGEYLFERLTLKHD
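In PBS, apoferritin at 10 uM is loaded with 1-AMA from a 50% saturated solution. After 10 min of compound exposure at ambient temperature, reduced 535 nm fluorescence indicates probe displacement.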
* marks the source's active call; other numbers are inactive results; i = inactive; ? = inconclusive; nt = not tested or not shown; [ ] = remark or other dose. This is a sample that favours compounds with a hit; in the whole collection about 1.1% have one here. The call rests on the fitted dose curve; in most records, active means well fitted curve in the direction sought with a large enough effect; inconclusive means small, poorly fitted or top-dose-only effect, or another doubt; inactive means no such curve, though single readings can be large; an effect the other way counts as inactive or inconclusive.

SMILES	BRCA1 expr act	miR-21 act	p53 reactivation	Apoferritin bind
COc1ccc(Cn2c(CCC(=O)Nc3ccc(Br)c(C)c3)nc3cccnc32)cc1	nt	8%	nt	52%
O=C(c1cc(COc2cccc(C(F)(F)F)c2)on1)N1C[C@H]2CC[C@H]1C2	13µM*	-43%	6%	?
Nc1ccc(-c2nc3ncccc3o2)c(O)c1	5µM*	-54%	15%	44%
COc1cccc(C(=O)COc2ccc3c(C)c(Cc4ccccc4)c(=O)oc3c2)c1	8%	-4%	-6%	-7%
Cc1cn2c(=O)cc(COc3ccc(NC(=O)c4ccccc4C)cc3)nc2s1	0%	-1%	nt	-5%
O=C(CCNC(=O)c1ccc(Cl)cc1)NCCC1=CCCCC1	7.9µM*	nt	9%	nt
COc1cc(C2Nc3ccccc3C(=O)N2c2ccccc2)ccc1O (stereo unspecified)	7.9µM*	-28%[0.307 µM]	?	33%
O=C(Cn1cc(SCc2ccc(F)cc2)c2ccccc21)N1CCOCC1	87%	-30%	28µM*	-5%
O=C(CSc1nnc(NC(=O)C2CC2)s1)Nc1cccc(F)c1	-25%	-14%	12%	0%
CN1CCN(C(=O)Nc2cccc(Cl)c2)c2cccnc21	nt	-12%	nt	6%
COc1cccc(/C=N/n2nnnc2N)c1	-18%	-17%	-3%	-2%
CC(C)c1ccc(Nc2c(-c3ccc(N(C)C)cc3)nc3cnccn23)cc1	1%	0%	nt	-12%
Cc1n[nH]c(C)c1S(=O)(=O)N(CC(=O)NCc1ccccc1Cl)c1ccc(C(C)C)cc1	-36%	20%	nt	-4%
CC(=O)Nc1ccc2nc(-c3ccc(Br)o3)[nH]c2c1	10µM*	-51%	?	-3%
COc1cccc(CNC(=O)CCc2c(C)nc3c(c(C)nn3-c3ccc(C)c(C)c3)c2C)c1	-6%	-1%	nt	33%
CC(C)C(OC(=O)CN1C(=O)c2ccccc2C1=O)C(=O)NC1CCCC1 (stereo unspecified)	-2%	0%	3%	-5%
CCOC(=O)c1cccc(N/C=C/C(=O)c2ccc(OC)c(OC)c2)c1	87%	-46%	16%	-3%
Cc1ccc(C)c(Cn2c(=O)n(-c3ccccc3)c(=O)c3c4c(sc32)CCCC4)c1	8%	2%	nt	3%
O=C(Cc1ccccc1[N+](=O)[O-])NCCC1=CCCCC1	67%	-29%	-4%	-14%
S=C(NCCc1c[nH]c2ccccc12)NC1CCCCC1	11µM*	-22%	22%	-15%
Nc1ccc2nc(-c3ccccn3)[nH]c2c1	11µM*	-8%	?	9%
COc1ccc(N2C(=O)c3ccccc3NC23CCCC3)cc1	6.3µM*	-54%	15%	0%
COc1ccc2cc(CCNC(=O)c3cc4ccccc4o3)c(=O)[nH]c2c1	-14%	10%	-21%	-12%
COc1ccc2sc3ccccc3c(=O)c2c1	5.6µM*	-59%	18%	155%
CNc1ccc(/C=C/c2ccnc3ccccc23)cc1	7%	nt	nt	nt
SMILES	BRCA1 expr act	miR-21 act	p53 reactivation	Apoferritin bind
Fc1ccccc1CSc1nc2ncc(Br)cc2[nH]1	11µM*	-50%	16%	-24%
CCN1c2ccccc2-c2nc(SCC(=O)Nc3cc(OC)cc(OC)c3)ncc2S1(=O)=O	nt	4%	nt	-6%
COc1ccc(CCNC(=O)c2cccs2)cc1	10µM*	-30%	15%	-13%
COc1ccc(CNC(=O)Cn2cccc2C(=O)c2ccccc2)cc1	11µM*	-42%	?	2%
Cn1c(SCC#N)nnc1-c1ccc2c(c1)OCO2	0%	2%	-7%	4%
CC(=O)N(C)c1ccc(N=NC2C(=O)N(C(N)=S)N=C2C)cc1 (stereo unspecified)	4µM*	-28%	nt	-24%
CC(C)C[C@@H](CSc1ccc(Br)cc1)N1CCN(C)CCC1=O	10µM*	-46%	14%	-3%
CCCCSC(=O)Nc1ccccc1	39%	-20%	13%	13µM*
CCCCSc1nnc(-c2c[nH]c3ccccc23)n1C	?	-38%	?	?
O=C(N/N=C/c1cccc([N+](=O)[O-])c1)c1cccs1	13µM*	-50%	?	7%
COc1ccccc1/C=C/C(=O)c1ccccc1	3%	0%	32µM*	?
CC(C)NC(=O)c1ccc2sc([C@H]3C[C@H](O)[C@@H](CO)O3)nc2c1	0%	nt	nt	nt
COc1ccccc1/C=C/C(=O)c1ccc(Cl)cc1	-66%	6%	-1%	?
CN(C)c1ccc(-c2nc3ccc(Cl)cn3c2Nc2ccc3c(c2)OCCO3)cc1	10µM*	-35%	nt	?
CCSc1ccccc1C(=O)Nc1ccc(-c2nc3ccccc3s2)c(O)c1	nt	-60%	nt	164%
Cc1ccc2c(=O)cc(C(=O)Nc3nnc(CC(C)C)s3)oc2c1C	nt	1%	nt	3%
Cn1c2ccccc2c2ncn(CCC3=CCCCC3)c(=O)c21	10µM*	-53%	?	-18%
COc1cccc(NC(=O)Nc2cccs2)c1	13µM*	-18%	?	5%
CC(=O)N1CCN(c2ccc(NC(=O)c3ccc(Cl)cc3)cc2)CC1	1%	-11%	nt	-4%
Nc1nc2c(C(=O)N3CCOCC3)nnn2c2ccccc12	2.8µM*	-30%	1%	9%
O=C(Nc1ccc2c(c1)OCO2)c1ccc2sc([C@@H]3O[C@H](CO)[C@H](O)[C@H](O)[C@H]3O)nc2c1	5%	nt	nt	nt
CC(=O)N1CCN(c2ccc(NC(=O)c3cccc(Cl)c3)cc2)CC1	11µM*	-28%	23%	-5%
CCN(CC)C(=S)SCC(=O)c1ccccc1	7.9µM*	-37%	6%	?
COc1ccc(CC(=O)NNS(=O)(=O)c2ccccc2[N+](=O)[O-])cc1	19%	0%	4%	-2%
CCOc1ccc(C(=O)NCc2nc3cccnc3n2Cc2cccc(OC)c2)cc1	nt	-2%	nt	-6%
SMILES	BRCA1 expr act	miR-21 act	p53 reactivation	Apoferritin bind
Nc1ccccc1Nc1c(F)c(F)nc(F)c1Cl	-3%	-6%	4%	4%
Cc1ccc(/C=C2/NC(=O)N(c3ccccc3)C2=O)o1	7.9µM*	-24%	14%	-21%
O=C(Nc1nccs1)c1ccc2c(c1)OCO2	8.9µM*	-45%	?	0%
COc1cc(/C=N/N2CCOCC2)ccc1OCc1ccc(Cl)cc1	2.2µM*	-47%	1%	-21%
CC12CCC(=O)N1C(C(=O)Nc1nnc(SCc3ccc(F)cc3)s1)CS2 (stereo unspecified)	0%	2%	-13%	22µM*
CCOc1cc2c(c3c1C(c1ccccc1)N(S(=O)(=O)c1ccc(C)cc1)C3)C(=O)C=CC2=O (stereo unspecified)	-26%	nt	nt	nt
Cc1ccc(NC(=O)Nc2cccs2)cc1	1.3µM*	-37%	?	-21%
COc1ccc(-c2ccc(S(=O)(=O)n3nc(OC(=O)c4cccs4)cc3N)cc2)cc1	0%	0%	-1%	-23%
Cc1nnc(NC(=O)CSc2nc3c([nH]c4ccccc43)c(=O)n2-c2ccc(Cl)cc2)s1	14%	3%	nt	1%
CC1=C(C)/C(=N\OS(=O)(=O)c2ccccc2)C=CC1=O	-93%	?	-17%	28µM*
